Results on five molecules are retold here after PubChem BioAssay.

The nature of test [1]: inhibitors of TNFa-induced NFkB p65 translocation, primary screen, imaging, HUVEC, MLSMR starter and 10KST1 sets (AID 438).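 Further: compound added about 3h40 before a 20 min TNFalpha stimulation.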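 On inhibition: signal is the nuclear over cytoplasmic p65 intensity ratio per well.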 The following applies: HUVEC TNFa-induced p65 nuclear translocation; cell count: measured here: nuclei count (cytotoxicity indicator), at 2.08 µM; inhibition: at 2 µM, stronger effect = higher value, 0% TNFa-plus-vehicle, 100% no-TNFa wells.
Test [2] is described as follows: reduction of polyQ htt aggregates in cells – imaging, exon1htt(103Q)mCFP cells, high-content imaging, primary screen (AID 483;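 active means visual image review flags a hit and inhibition of aggregation exceeds 20%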;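 further: compound exposure lasted 3 days before fixation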;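 on nuclei count: percent of the per-plate median nuclei count of sample wells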). To be noted: exon1htt(103Q)mCFP cell line, aggregate imaging, at 2 µM; inhibition of aggregation: stronger effect = higher value; nuclei count: measured here: cell count, toxicity.
Test [3] is described as follows: endothelial E-selectin expression blockers – imaging, HUVEC, immunofluorescence, MLSMR starter and 10KST1 sets, primary screen (AID 487;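 active means visually confirmed hit in the image check and inhibition above 20%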;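 on inhibition: signal is fraction of cell area covered by stained E-selectin grains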;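 on nuclei count: 100% = median nuclei count of all wells on the same plate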). The following applies: HUVEC TNFalpha-induced E-selectin immunofluorescence imaging, at 2 µM; inhibition: stronger effect = higher value; nuclei count: measured here: cell number, toxicity.
A short description of test [4]: Primary imaging screen for DUSP6 inhibitors that restore phospho-Erk in transfected HeLa cells, chemical complementation (AID 609;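 active means compounds giving at least 50% inhibition in the cell-based MKP-3 phosphatase rescue imaging test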;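 on inhibition: phospho-Erk level distribution per well compared with pooled transfected vehicle control wells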). To be noted: HeLa MKP-3 transfected, phospho-Erk imaging KS statistic, at 10 µM, cells stimulated with TPA for 15 min.
Test [5] concerns the target Dual specificity protein phosphatase 6 (Homo sapiens) (UniProt Q16828). The description is as above. To be noted: HeLa MKP-3 transfected, phospho-Erk imaging KS statistic; at 10 µM; stronger effect = higher value; cells stimulated with TPA for 15 min.
Test [6] addresses Voltage-gated potassium channel subunit beta-2 (Rattus norvegicus) (UniProt P62483). Kind of test: inhibitors of rat Kvbeta2 reductase activity – biochemical, NADPH fluorescence, primary screen (AID 622;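 active means fluorescence slope higher than the sample average by over 3 SD, cut at about -0.22 in these data, passing the limit was not always enough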;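 further: slope of raw intensity against log time taken from 70 to 1610 s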). To be noted: recombinant KvBeta, 4-cyanobenzaldehyde reduction, at 10 µM, stronger effect = higher value.
For test [7] the target is unchanged. Kind of test: enhancers of rat Kvbeta2 NADPH turnover – biochemical, NADPH fluorescence, primary screen (AID 623;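 active means NADPH fluorescence slope more negative than the mean of all samples by about 3 SD, 99.7% confidence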;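 further: fluorescence intensity change per second fitted from 20 to 320 s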). To be noted: Recombinant KvBeta, NADPH fluorescence decrease slope, 10 min; at 10 µM; stronger effect = lower value.
In test [8] the target is Alpha-2C adrenergic receptor (Homo sapiens) (UniProt P18825). Kind of test: compounds altering alpha2C-coupled GIRK flux – cell-based, HEK293 alpha2C/GIRK1/2, thallium flux, primary screen (AID 624;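 active means fluorescence slope after compound addition differing from the mean of all screened samples at 99.7% confidence, in either direction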;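 further: slope of fluorescence ratio to pre-addition baseline per second over 15 to 24 s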). To be noted: thallium flux BTC fluorescence, at 10 µM, actives lie on both sides.
Alpha-2C adrenergic receptor (Homo sapiens), sequence (P18825 whole entry, looked up): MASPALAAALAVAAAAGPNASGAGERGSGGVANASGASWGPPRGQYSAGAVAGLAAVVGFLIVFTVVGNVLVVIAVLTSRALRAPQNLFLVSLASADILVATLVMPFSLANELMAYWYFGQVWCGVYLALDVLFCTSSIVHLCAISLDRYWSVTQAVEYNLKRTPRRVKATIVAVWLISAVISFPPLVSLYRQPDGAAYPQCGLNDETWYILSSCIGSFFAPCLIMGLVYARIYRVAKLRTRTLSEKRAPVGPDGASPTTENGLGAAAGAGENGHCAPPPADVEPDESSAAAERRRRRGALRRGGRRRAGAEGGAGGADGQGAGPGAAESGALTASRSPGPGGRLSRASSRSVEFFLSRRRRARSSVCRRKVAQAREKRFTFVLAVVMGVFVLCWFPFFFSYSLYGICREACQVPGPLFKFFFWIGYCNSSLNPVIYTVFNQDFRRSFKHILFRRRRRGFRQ
In test [9] the target is Muscarinic acetylcholine receptor M4 (Homo sapiens) (UniProt P08173). Kind of test: M4-linked GIRK flux change, two-sided – cell-based, HEK293 M4/GIRK, thallium flux, BTC-AM, M4 allosteric agonist project, primary screen (AID 625;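 active means fluorescence slope after compound addition differing from the mean of all tested samples at 99.7% confidence, mostly higher but some lower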;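 further: thallium influx through GIRK channels coupled to M4 in HEK293 cells with BTC-AM dye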). To be noted: at 10 µM, actives lie on both sides.
Muscarinic acetylcholine receptor M4 (Homo sapiens), sequence (P08173 whole entry, looked up): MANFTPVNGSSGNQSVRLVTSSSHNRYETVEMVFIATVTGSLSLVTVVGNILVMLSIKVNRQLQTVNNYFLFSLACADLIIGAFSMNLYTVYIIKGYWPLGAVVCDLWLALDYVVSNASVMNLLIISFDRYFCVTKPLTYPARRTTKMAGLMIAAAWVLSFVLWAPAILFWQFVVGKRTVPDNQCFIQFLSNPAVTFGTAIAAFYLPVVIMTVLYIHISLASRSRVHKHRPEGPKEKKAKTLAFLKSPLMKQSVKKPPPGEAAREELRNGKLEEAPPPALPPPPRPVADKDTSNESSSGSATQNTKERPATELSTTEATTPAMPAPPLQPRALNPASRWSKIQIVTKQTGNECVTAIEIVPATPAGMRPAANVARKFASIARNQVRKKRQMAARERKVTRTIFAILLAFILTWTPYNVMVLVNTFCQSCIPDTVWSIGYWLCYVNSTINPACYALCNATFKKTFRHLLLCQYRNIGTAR
A short description of test [10]: inhibitors of larval lipid processing in zebrafish, primary screen, whole organism, PED6 fluorescence, gall bladder and intestine (AID 686;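 active means a full or partial loss of lipid-probe fluorescence in the fish gall bladder, intestine or both, judged by eye; inactive means no fluorescence loss, or compound toxic to the fish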;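 further: larvae 5 to 7 days old with five fish per well; signal comes from phospholipase A2 cleavage of quenched PED6 carried via bile; overnight exposure to compound and PED6 before scoring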). To be noted: Zebrafish larvae PED6 lipid processing, fluorescence scoring; screened at 20 µM (by protocol).
A short description of test [11]: loss of swimming-algae plug formation – whole organism, Chlamydomonas reinhardtii, WT vs cilia-less mutant, absorbance, 96-well, primary screen (AID 463189;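 active means inhibition at or above 50% relative to wild type and mutant plate controls; inactive means inhibition below 50%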;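 further: 0% = wild type cc124 cells in DMSO and 100% = ciliumless bld1 mutant cells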). To be noted: Chlamydomonas reinhardtii gravitaxis, OD600 absorbance, 2 days; at 10 µM; stronger effect = higher value.
Test [12] is described as follows: blockers of RIG-like receptor reporter activation – cell-based, Sendai virus stimulus, luciferase, 10K MLSCN set, TLR/RLR signaling modifier project, primary screen (AID 602276;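 active means inhibition at or above 50% at 10 µM; inactive means inhibition below 50%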;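 further: firefly luciferase from ISG56 promoter only with Renilla not read in this screen; 0% = Sendai virus plus DMSO and 100% = medium plus DMSO without virus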). The following applies: HEK293 RL24 IRF3 luciferase reporter, at 10 µM, stronger effect = higher value. (In general: Reporter assays use an easily measured gene product as a stand-in for the process of interest.)

Test [13] in a line: TLR3 IRF3 reporter activation blockers – cell-based, poly I:C stimulus, luciferase, 10K MLSCN set, primary screen (AID 602277;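 active means inhibition of the reporter signal at or above 50%; inactive means inhibition below 50%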). To be noted: HEK293-TLR3 RL24 IRF3 luciferase reporter, at 10 µM, stronger effect = higher value.
Setting [14] is: measured here: cell density z-score.
Where [15] appears, read: measured here: nuclear c-Myc green intensity z-score.
Where [16] appears, read: measured here: nuclear pErk red intensity z-score, stronger effect = higher value.

Active and inactive are the calls of the source.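 How the source made its calls, unless noted: active means inhibition above 20% together with a positive visual image hit; inconclusive means visual image hit but inhibition not above 20%; inactive means no visual image hit.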

Dual specificity protein phosphatase 6 (Homo sapiens), sequence (Q16828 whole entry, looked up): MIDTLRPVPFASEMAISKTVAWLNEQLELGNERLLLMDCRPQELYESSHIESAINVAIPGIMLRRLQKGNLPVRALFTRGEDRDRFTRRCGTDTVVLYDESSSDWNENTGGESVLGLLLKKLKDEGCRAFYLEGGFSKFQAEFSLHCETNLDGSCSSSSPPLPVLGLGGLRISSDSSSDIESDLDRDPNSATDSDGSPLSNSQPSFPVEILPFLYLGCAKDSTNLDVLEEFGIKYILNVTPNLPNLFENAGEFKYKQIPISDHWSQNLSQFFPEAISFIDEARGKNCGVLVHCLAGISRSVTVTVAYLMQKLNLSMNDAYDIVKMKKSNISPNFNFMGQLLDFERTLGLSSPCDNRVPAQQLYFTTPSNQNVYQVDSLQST
Voltage-gated potassium channel subunit beta-2 (Rattus norvegicus), sequence (P62483 whole entry, looked up): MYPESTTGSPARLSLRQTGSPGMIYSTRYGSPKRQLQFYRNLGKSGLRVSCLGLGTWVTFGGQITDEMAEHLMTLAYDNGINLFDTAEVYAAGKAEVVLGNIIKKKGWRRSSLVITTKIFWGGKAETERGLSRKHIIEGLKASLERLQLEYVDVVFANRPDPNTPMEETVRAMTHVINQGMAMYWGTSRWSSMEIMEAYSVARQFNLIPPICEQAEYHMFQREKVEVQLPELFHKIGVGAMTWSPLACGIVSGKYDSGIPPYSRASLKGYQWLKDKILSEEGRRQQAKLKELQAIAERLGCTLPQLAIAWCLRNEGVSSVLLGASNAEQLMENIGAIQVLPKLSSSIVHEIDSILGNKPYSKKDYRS

By inhibition is commonly meant the relative decrease from the control value, in per cent. In the case of `O=C(Nc1nccs1)NC(C(F)(F)F)C(F)(F)F`, the cell count in test [1] turned out to be 620. Moreover, the inhibition is 10.3% (inactive) in [1]; 14.4% (inactive) in [3]; 3.49% (inactive) in test [5]; 28.7% (inactive) in test [11]; 22.5% (inactive) in test [12]; 33.5% (inactive) in test [13]. Further, the inhibition of aggregation in [2] is -10.4% (inactive). Also, the nuclei count came out at 101% in [2] and 95.3% in test [3]. The z-score in test [4] (setting [14]) was 0.47; in test [4] (setting [15]), -0.00766; in test [4] (setting [16]) it was -0.375. Moreover, the fluorescence slope in test [6] is -0.522 (inactive); in test [9], 0.00652 (inactive). For the same molecule, the NADPH fluorescence slope in test [7] is -4.1e-05 (inactive). The slope in [8] was 0.00624 (inactive). Further, the call in [10] was inactive.
Regarding `CC(C(=O)O)c1ccc(-c2ccccc2)c(F)c1` (centres undefined), the cell count in [1] was 557. Moreover, the inhibition is -7.8% (inactive) in [1]; -48.5% (inactive) in test [3]; 23.4% (inactive) in [5]; 42.5% (inactive) in test [11]; 18.5% (inactive) in [12]; 42.9% (inactive) in test [13]. Further, in [2], the inhibition of aggregation is -18.5% (inactive). Also, the values for the nuclei count in test [2] and in test [3] were 101% and 113%, respectively. Also, the z-score in test [4] (setting [14]) is 2.7; in test [4] (setting [15]) it was -2.89; in [4] (setting [16]), 0.18. In addition, the fluorescence slope in test [6] is -0.456 (inactive). Further, in test [7], the NADPH fluorescence slope is -6e-05 (inactive). The slope in [8] is 0.0055 (inactive).
With `COCCNC(=O)c1c(N)n(/N=C/c2cccs2)c2nc3ccccc3nc12`, the cell count in [1] is 516. Besides, the inhibition in [1] is 7.2% (inactive); in test [3] it was -36.6% (inactive); in [5] it was 1.75% (inactive); in [11], 17.7% (inactive); in test [12], 5.03% (inactive); in test [13] it was -26.9% (inactive). The inhibition of aggregation in test [2] is -25.1% (inactive). Besides, the nuclei count in test [2] stood at 108%; in [3] it was 107%. The z-score in [4] (setting [14]) is 0.126; in test [4] (setting [15]), 0.305; in test [4] (setting [16]) it was -0.729. The fluorescence slope in test [6] was -0.287 (inactive). The NADPH fluorescence slope in test [7] is -9.2e-05 (inactive). The slope in test [8] was 0.00574 (inactive).
Regarding `Cc1cccc(COc2ccc(/C(O)=C3\C(=O)C(=O)N(CCN(C)C)C3c3ccncc3)cc2)c1` (centres undefined), in test [1], the cell count is 526. For the same molecule, the inhibition in test [1] is 3.2% (inactive); in test [3], -20.5% (inactive); in test [5] it was -1.75% (inactive); in [11], -10.1% (inactive); in [12], 9.07% (inactive); in test [13], 4.16% (inactive). For the same molecule, the inhibition of aggregation in [2] is -20.7% (inactive). Further, the nuclei count in [2] worked out at 106%; in test [3] it was 126%. The z-score is -1.17 in test [4] (setting [14]), 0.707 in test [4] (setting [15]) and -0.252 in test [4] (setting [16]). In addition, the fluorescence slope in [6] was -0.434 (inactive). Moreover, in test [7], the NADPH fluorescence slope is -0.000161 (inactive). For the same molecule, the slope in test [8] was 0.00578 (inactive).
On to `COc1ccc(/C(O)=C2/C(=O)C(=O)N(CCN(C)C)C2c2ccccn2)cc1OC` (centres undefined), for which the cell count in test [1] amounted to 485. Moreover, the inhibition in [1] is -2% (inactive); in test [3], -108% (inactive); in test [5], 2.71% (inactive); in [11], -0.28% (inactive); in test [12], -0.634% (inactive); in test [13], 5.99% (inactive). For the same molecule, in test [2], the inhibition of aggregation was -10.2% (inactive). Moreover, the nuclei count came to 100% in test [2] and 103% in test [3]. The results for the z-score in test [4] (setting [14]), in test [4] (setting [15]) and in test [4] (setting [16]) were -0.696, -0.268 and -0.24, respectively. Also, the fluorescence slope in test [6] was -0.47 (inactive); in [9] it was 0.00535 (inactive). The NADPH fluorescence slope in test [7] is -8.1e-05 (inactive). Besides, the slope in [8] is 0.00777 (inactive). Moreover, the molecule was called inactive in [10].
